For 9 compounds, growth results are on record in PubChem BioAssay (NCI).

This is part of a sample that, as a whole, favours compounds with a hit. Of some 83,000 tested, about 20% had one in any assay.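 Single-concentration screen, 48 h exposure, 96-well plates. Endpoint: percent growth. Below 10 = active.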 Values without a mark were called inactive. Calls of active or inactive are those of the source.

Among the test systems are HCT-15 colon; HT29 colon; SNB-75 CNS; SNB-19 CNS; U251 CNS; PC-3 prostate; SK-MEL-5 melanoma; UACC-62 melanoma; SK-MEL-28 melanoma; SK-MEL-2 melanoma; SN12C renal; UO-31 renal; TK-10 renal; ACHN renal; CCRF-CEM leukemia; MOLT-4 leukemia; CAKI-1 renal; A498 renal; LOX IMVI melanoma; EKVX NSCLC.
Test in all cases: NCI-60 one-dose screen, 48 h (100 = growth as untreated, 0 = no growth, -100 = all killed)
Holding throughout (conditions): 10 µM unless noted

As to `COc1cccc(C=Nc2cc(C(C)C)c(O)cc2C)c1O`, the growth is 96% in the assay on HCT-15 colon; 103% with HT29 colon; 88.3% in the assay on SNB-75 CNS; 93.2% in the assay with SNB-19 CNS; 96% in the assay with U251 CNS; 92.8% in the assay with PC-3 prostate. In addition, the growth is 104% in the assay on SK-MEL-5 melanoma; 91.9% with UACC-62 melanoma; 116% with SK-MEL-28 melanoma; 102% in the assay on SK-MEL-2 melanoma; 95% with SN12C renal; 72.4% with UO-31 renal. In addition, the growth with TK-10 renal was 99.8%; in the assay with ACHN renal, 100%; in the assay on CCRF-CEM leukemia, 35%; with MOLT-4 leukemia, 98.2%.

On to `O=C(NC1CCCCC1)c1ccc(Nc2ncnc3c2cnn3-c2ccccc2)cc1`, for which the growth with HCT-15 colon is 66.6%; with HT29 colon, 70.2%; with SNB-75 CNS, -20.3% (active); in the assay on SNB-19 CNS it was 48.7%; in the assay with U251 CNS, 40.2%; in the assay on PC-3 prostate, 53.3%. Further, the growth with SK-MEL-5 melanoma is 75.4%; with UACC-62 melanoma, 63.9%; in the assay with SK-MEL-28 melanoma, 62.2%; in the assay with SK-MEL-2 melanoma, 79.1%; in the assay with SN12C renal, 19%; with UO-31 renal, 57.7%. In addition, the growth is 51% in the assay with TK-10 renal; 54.3% with ACHN renal; 62.3% with CAKI-1 renal; 50.4% with A498 renal; 64.9% with CCRF-CEM leukemia; 89.5% with MOLT-4 leukemia.

`C/C(=C\CCc1ccoc1)CC/C=C(\C)CCCC1COC(=O)C1` (stereo not given): the growth is 99.2% in the assay on HCT-15 colon; 113% in the assay on HT29 colon; 96.7% in the assay with SNB-75 CNS; 99.6% with SNB-19 CNS; 95.6% in the assay with U251 CNS; 91.2% in the assay with PC-3 prostate. For the same compound, the growth in the assay with SK-MEL-5 melanoma was 98.6%; with UACC-62 melanoma, 80%; with SK-MEL-28 melanoma, 96.9%; in the assay on SK-MEL-2 melanoma it was 100%; in the assay on SN12C renal, 94.8%; in the assay on UO-31 renal, 78.8%. Besides, the growth with TK-10 renal was 114%; with ACHN renal, 97.5%; in the assay with CAKI-1 renal, 94.4%; in the assay on A498 renal, 91.3%; in the assay with CCRF-CEM leukemia, 93%; in the assay with MOLT-4 leukemia, 92.2%.

As to `Cc1cc(Br)c(C)cc1Br`, the growth in the assay on HCT-15 colon is 101%; in the assay with HT29 colon, 94.2%; in the assay on SNB-75 CNS it was 100%; in the assay on SNB-19 CNS, 108%; in the assay on U251 CNS it was 98.9%; with PC-3 prostate, 95.8%. Moreover, the growth in the assay with SK-MEL-5 melanoma is 96.9%; in the assay with UACC-62 melanoma, 102%; in the assay with SK-MEL-28 melanoma, 103%; in the assay on SK-MEL-2 melanoma it was 100%; in the assay with SN12C renal it was 108%; in the assay with UO-31 renal, 91.3%. Also, the growth with TK-10 renal was 105%; in the assay with ACHN renal, 102%; with CAKI-1 renal, 95.2%; in the assay on A498 renal, 77.7%; with CCRF-CEM leukemia, 94.4%; with MOLT-4 leukemia, 87.3%.

With `c1ccc(COc2ccc(Nc3ncnc4c3cnn4-c3ccccc3)cc2)cc1`, the growth with HCT-15 colon was 72.4%; in the assay on HT29 colon it was 116%; in the assay on SNB-75 CNS, 102%; in the assay with SNB-19 CNS, 96%; with U251 CNS, 106%; in the assay on PC-3 prostate, 88.5%. The growth is 94.3% with SK-MEL-5 melanoma; 93.3% in the assay on UACC-62 melanoma; 96% in the assay on SK-MEL-28 melanoma; 115% with SK-MEL-2 melanoma; 97.4% with SN12C renal; 79.6% in the assay on UO-31 renal. The growth in the assay on TK-10 renal is 111%; in the assay on ACHN renal, 104%; in the assay with CAKI-1 renal, 99.1%; in the assay on A498 renal it was 77.9%; in the assay with CCRF-CEM leukemia, 80.8%; in the assay on MOLT-4 leukemia it was 93.1%.

As for `COc1cc(-c2nc3sc4c(c3c(=O)[nH]2)CCCCCC4)cc(OC)c1OC`, the growth in the assay on HCT-15 colon was 24.8%; in the assay on HT29 colon, 10.5%; in the assay on SNB-75 CNS, -0.669% (active); with SNB-19 CNS it was 21.2%; in the assay with U251 CNS, 25.8%; in the assay with PC-3 prostate, 38%. Moreover, the growth is 8.73% (active) in the assay with SK-MEL-5 melanoma; 19.1% in the assay with UACC-62 melanoma; 51.6% with SK-MEL-28 melanoma; 16.4% with SK-MEL-2 melanoma; 22.1% in the assay on SN12C renal; 27.8% in the assay with UO-31 renal. In addition, the growth is 47.6% in the assay on TK-10 renal; 44.5% in the assay with ACHN renal; 19.9% with CAKI-1 renal; -12.3% (active) in the assay with A498 renal; 14.3% in the assay on CCRF-CEM leukemia; 14.6% with MOLT-4 leukemia.

In the case of `CCCCCCCCCCOC(C)=O`, the growth in the assay on HCT-15 colon was 107%; with HT29 colon, 106%; in the assay on SNB-75 CNS it was 80.7%; in the assay on SNB-19 CNS, 108%; in the assay with U251 CNS it was 108%; in the assay with PC-3 prostate, 93.4%. Further, the growth was 107% in the assay with SK-MEL-5 melanoma; 103% with UACC-62 melanoma; 110% in the assay with SK-MEL-28 melanoma; 116% in the assay with SK-MEL-2 melanoma; 103% in the assay on SN12C renal; 89% in the assay with UO-31 renal. In addition, the growth in the assay on TK-10 renal is 116%; with ACHN renal it was 98.8%; in the assay on CAKI-1 renal it was 79.8%; with A498 renal, 108%; in the assay with MOLT-4 leukemia, 103%.

Take `COc1ccc(CNC(=O)c2c(C)n([O-])c3ccccc3[n+]2=O)cc1`: the growth is 103% in the assay with HCT-15 colon; 102% in the assay on HT29 colon; 79.9% with SNB-75 CNS; 97.7% in the assay on SNB-19 CNS; 97.3% with U251 CNS; 86.3% in the assay on PC-3 prostate. In addition, the growth with SK-MEL-5 melanoma was 76.6%; in the assay on LOX IMVI melanoma it was 96.8%; in the assay with SK-MEL-28 melanoma, 104%; in the assay with SK-MEL-2 melanoma, 95.8%; in the assay on EKVX NSCLC it was 83.8%; with SN12C renal, 101%. The growth with UO-31 renal is 32.9%; in the assay with TK-10 renal, 120%; in the assay on ACHN renal it was 109%; in the assay with CAKI-1 renal it was 112%; in the assay on A498 renal, 96.1%; in the assay on CCRF-CEM leukemia it was 98.4%. Besides, the growth in the assay on MOLT-4 leukemia was 93.4%.

On to `COc1cc(/C=C/C(=O)CC(=O)/C=C/c2ccc(OC(=O)C3C4CC5CC(C4)CC3C5)c(OC)c2)ccc1OC(=O)C1C2CC3CC(C2)CC1C3` (stereo not given), for which the growth in the assay with HCT-15 colon was 135%; in the assay with HT29 colon it was 105%; in the assay on SNB-75 CNS, 107%; in the assay with SNB-19 CNS, 106%; in the assay with U251 CNS it was 111%; in the assay with PC-3 prostate it was 82.8%. For the same compound, the growth in the assay on SK-MEL-5 melanoma is 110%; in the assay with UACC-62 melanoma it was 114%; with SK-MEL-28 melanoma it was 131%; in the assay on SK-MEL-2 melanoma it was 93.1%; with EKVX NSCLC, 109%; in the assay on SN12C renal, 108%. In addition, the growth in the assay with TK-10 renal is 96.9%; in the assay on ACHN renal it was 144%; in the assay with CAKI-1 renal it was 99.6%; with A498 renal it was 109%; with CCRF-CEM leukemia it was 89.8%; in the assay on MOLT-4 leukemia it was 103%.
